We go through 39 molecules from PubChem BioAssay (NCI).

About 83,000 compounds went through this panel and 20% of them were active in at least one assay; those are over-represented in the sample as a whole.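 Note: values are percent growth. 100 is the growth of untreated cells, values between 100 and 0 indicate rising inhibition; between -100 and 0 indicates cell death.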 Values without a mark were called inactive. Activity calls are given as the source filed them. The calls were made as follows: active = growth percent below 10; inactive = the rest.

This experiment deals with MDA-MB-468 breast. Description: NCI-60 one-dose screen, 48 h (100 = growth as untreated, 0 = no growth, -100 = all killed). The settings on record: 10 µM unless noted.
`COc1cc2c(cc1OC)C(=O)/C(=C/c1cc(C)c(O)c(C)c1)S2`: the growth is 11.4%.
Turning to `CC(C)[N+](C)(C)CC(O)COc1cccc2ccccc12` (centres undefined), the growth was 104%.
As for `CCCCCCCCCCCCNC(=O)[C@H]1CSC(c2ccc(OC)c(F)c2)N1` (some centres undefined), the figure is -81.4% (active); as for `COc1ccc(C2CC(n3ccnc3)c3cc(OC)c(OC)c(OC)c32)cc1O` (centres undefined), 78.6%.
To `Cc1ccc2c(c1)-c1cc(C)nn1-c1ccc(C#N)cc1O2` belongs 40.9%.
To `O=S(=O)(NCCCNc1cc(-c2c(-c3cccc(O)c3)nc3sccn23)ccn1)c1cccc(Cl)c1` belongs 37.2%; to `CC1CCC2C(C)(C)C3CC12CC1OC13C` (centres undefined), 99.8%.
On to `CCCCCCCCCCCCCCCCNc1ccccc1`, for which the growth is 108%.
As for `Nc1cccc(-c2nc3sccn3c2-c2ccnc(NCCNS(=O)(=O)c3ccc(C(F)(F)F)cc3)n2)c1`, the figure is 51.4%.
On to `N#Cc1c(-c2cccc(F)c2)cc(-c2cccnc2)[nH]c1=O`, for which the growth was 106%.
`COc1ccc(NC(=O)CSc2oc(-c3ccccc3)nc2S(=O)(=O)c2ccc(Cl)cc2)c(OC)c1`: the growth was 57.8%.
For `C=CCN=C1NC(=O)/C(=C/c2cc(C(C)(C)C)c(O)c(C(C)(C)C)c2)S1`, the growth is 43.4%.
As for `COc1ccc2cc(C3=CC(=O)CCC3)ccc2c1`, the growth is 100%.
Regarding `CCN(CC)Cc1cc(Nc2ccnc3cc(Cl)ccc23)cc(-c2ccc(Cl)cc2)c1O`, the growth is 5.28% (active).
To `Cc1nc(-c2ccccc2)cc2c(O)c(C(=O)N/N=C/c3ccc(N(C)C)cc3)[nH]c(=O)c12` belongs 77.6%; to `CCOc1ccc(I)cc1`, 105%.
As for `O=C(CSc1nnc(-c2ccc(Cl)cc2)o1)Nc1ccc(C(=O)/C=C/c2ccccc2)cc1`, the figure is 98.7%.
With `CC(=O)c1ccc(N=C(C#N)C2=C(O)c3ccccc3C2=O)cc1`, the growth was 94.5%.
As for `O=C(C(=O)N1CCOCC1)c1ccc(O[C@H]2O[C@H](CO)[C@@H](O)[C@H](O)[C@@H]2O)cc1`, the growth was 97.5%.
Take `COC(=O)[C@@H](Cc1c[nH]c2ccccc12)NC(=O)[C@H](Cc1ccccc1)NCc1ccncc1`: the growth is 103%.
As for `Cc1c(Cl)cccc1NC(=O)c1sc2nc3c(cc2c1N)C(=O)CCC3`, the figure is 48.6%; as for `NC(=O)CN1CCN(c2ccccc2Cl)CC1`, 108%; as for `O=c1c(CNc2ccc(S(=O)(=O)Nc3ncccn3)cc2)coc2ccccc12`, 108%.
To `COC(=O)C1OC1c1cc([N+](=O)[O-])ccc1OC` (centres undefined) belongs 76.2%; to `Fc1cc(F)cc(C(c2c[nH]c3ccccc23)c2c[nH]c3ccccc23)c1`, 111%; to `CC1(C)CC[C@]2(C(=O)OC(=O)[C@]34CCC(C)(C)C[C@@H]3C3=CC[C@@H]5[C@@]6(C)CCC(=O)C(C)(C)[C@@H]6CC[C@@]5(C)[C@]3(C)CC4)CC[C@]3(C)C(=CC[C@@H]4[C@@]5(C)CCC(=O)C(C)(C)[C@@H]5CC[C@]43C)[C@H]2C1`, 61.5% [100 µM].
Consider `Cc1nc2sc(C(=O)Nc3ccccc3)c(N)c2cc1C(=O)/C=C/c1ccccc1`, for which the growth was 2.08% (active).
On to `CNS(=O)(=O)Nc1nccc(Cc2c(C)c3ccc(Oc4ncccn4)cc3oc2=O)c1F`, for which the growth is 62.9%.
As for `COc1cnc2c(c1)C(=O)c1c-2n(CCCN2CCNCC2)c(=O)c2cc([N+](=O)[O-])ccc12`, the figure is -74.8% (active); as for `CCOc1ccc(C(=O)O)cc1`, 83.4%; as for `Cc1ccc(-c2nc(C#N)c(S(=O)(=O)NCCO)o2)cc1`, 37.1%.
As to `COc1ccc(N2CCC(=S)NC2=S)cc1`, the growth is 97.7%.
With `O=C(CCN1CCCC1)Nc1ccc2c(NCCc3ccccc3)c3ccccc3nc2c1`, the growth is -40.8% (active).
To `CO[C@H]1C[C@@H]2CC[C@@H](C)[C@@](O)(O2)C(=O)C(=O)N2CCCC[C@H]2C(=O)O[C@H]([C@H](C)C[C@@H]2CC[C@@H](OCCO)[C@H](OC)C2)CC(=O)[C@H](C)/C=C(\C)[C@@H](O)[C@H](OC)C(=O)[C@H](C)C[C@H](C)\C=C/C=C/C=C/1C` belongs 26.9%; to `O=C(Nc1ccccc1C(=O)N/N=C(\c1ccccc1)c1ccccn1)c1ccccc1`, -19.4% (active).
For `CNC(=O)c1cc(Oc2cccc3nc(NC(=O)Nc4cc(C(F)(F)F)ccc4Cl)ccc23)ccn1`, the growth is 111%.
`CC[C@]12C=CCN3CC[C@@]4(c5ccc(OC)cc5N(C)[C@H]4[C@@](O)(C(=O)OC)[C@@H]1OC(=O)CCC[P+](c1ccccc1)(c1ccccc1)c1ccccc1)[C@@H]32`: the growth was -75.6% (active).
To `Cc1ccc(-c2csc(N/N=C/c3nc4ccccc4n3C3CC3)n2)cc1` belongs 98.5%; to `CCCSc1nc2ccc(C)cc2cc1/C=[N+](\[O-])c1ccccc1`, 88.4%.
